# Hits are enriched below; roughly 9.4% of the tested compounds scored in any of these assays.
# Rab9 prom act – activates the Rab9 promoter. Huh7 Rab9 promoter-luciferase reporter, luminescence, 24 h. Potency, µM (series often up to 9.22 µM), inactives show at the highest dose activation, negative = inhibition, most hits filed as activators. 320,000 tested, 2.8% active. AID 485297; note: % of control where 0% means no effect; nearly all actives have a fitted effect of over 60% in size
#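 Huh7 cells stably carrying Rab9 promoter–luciferase reporter, plated 1500 cells/well, compound added after 2 h and incubated 24 h at 37 °C; luciferase luminescence then read after 10 min with detection reagent.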
# ELG1 genotox – genotoxicity induction in ELG1-luciferase HEK293T cells. HEK293T ELG1-luciferase reporter, luminescence, 16 h. Potency, µM (doses to about 46 µM), for the others: top-dose activity change, positive = activation, most hits filed as activators. 330,000 tested, 1.3% active. AID 504466; note: % of control where 0% means no effect; nearly all actives have a fitted effect of over 60% in size
#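 ELG1-luciferase HEK293T cells, 2,000/well; compound pinned in; 16 hr, 37 °C, 5% CO2; ONE-Glo, 30 min RT; luminescence on CCD imager.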
# NPC1 prom act – activates the NPC1 promoter; Huh7 NPC1 promoter luciferase reporter, 24 h; Potency, µM (doses to about 9.22 µM), inactives show at the highest dose activation, hits mostly activators; 320,000 tested, 2.4% active; AID 485313; note: % of control where 0% means no effect; nearly all actives have a fitted effect of over 60% in size
#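 Huh7 cells stably carrying NPC1 promoter–luciferase, plated in Opti-MEM with 10% FBS for 2 h, were exposed to compound in DMSO for 24 h at 37 °C; luciferase reagent was added for 10 min and luminescence read.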
# FLuc modulator – inhibits or activates purified firefly luciferase, miR-21 counter-screen. P08659. purified FLuc, Km substrates, luminescence inhibition. Potency, µM (doses to about 57.5 µM), for the others: top-dose activity change, negative = inhibition, actives largely listed as inhibitors. 360,000 tested, 6.9% active. AID 588342;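 note: plate controls were vehicle for no effect and reference inhibitor for full effect; nearly all actives have a fitted effect of over 55% in size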
# Target sequence (P08659 whole entry, looked up): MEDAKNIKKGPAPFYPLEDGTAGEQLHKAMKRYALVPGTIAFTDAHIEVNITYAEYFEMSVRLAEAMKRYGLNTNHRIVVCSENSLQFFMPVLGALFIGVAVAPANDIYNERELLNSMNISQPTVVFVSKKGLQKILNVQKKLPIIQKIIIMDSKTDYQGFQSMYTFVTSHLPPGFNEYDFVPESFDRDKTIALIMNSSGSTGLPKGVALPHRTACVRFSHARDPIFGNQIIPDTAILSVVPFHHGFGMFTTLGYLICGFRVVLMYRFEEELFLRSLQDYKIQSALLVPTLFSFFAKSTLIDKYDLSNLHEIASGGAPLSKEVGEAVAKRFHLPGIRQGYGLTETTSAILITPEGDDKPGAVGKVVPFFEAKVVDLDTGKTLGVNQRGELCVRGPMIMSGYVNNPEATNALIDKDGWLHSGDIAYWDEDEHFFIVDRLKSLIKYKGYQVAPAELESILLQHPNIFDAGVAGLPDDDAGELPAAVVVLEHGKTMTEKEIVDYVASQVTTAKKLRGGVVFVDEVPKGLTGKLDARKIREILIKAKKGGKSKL
#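 Purified P. pyralis luciferase, 10 nM final, with Km-level 10 uM D-luciferin and 10 uM ATP in 50 mM Tris acetate pH 7.5, 10 mM Mg acetate, 0.01% Tween-20, 0.05% BSA; 6-point qHTS titration about 60 µM downward; luminescence read.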
# ELG1 repair inh – inhibitors of ELG1-dependent DNA repair in HEK293T cells; HEK293T ELG1-luciferase reporter, luminescence, 16 h; DNA damage induced by 5-fluorouridine; Potency, µM (top dose mostly 46.1 µM), for inactives: at the top dose activity change, negative = inhibition, usual class: inhibitors; 330,000 tested, 2.3% active; note: % is set by controls: 0 for no effect and ±100 for the full control effect; nearly all actives have a fitted effect of over 55% in size
#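 Cells (2,000 per well) received 5-fluorouridine plus test compound or DMSO and were incubated 16 hr at 37 °C, 5% CO2. Luciferase activity was read by luminescence 30 min after ONE-Glo addition; signal suppression marked inhibition of damage-induced ELG1 function.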
# SMN2 splice enh – SMN2 splice variant enhancement | HEK293 SMN2-luciferase splicing reporter, luminescence, 30-36 h | Potency, µM (top dose mostly 46.1 µM), for the others: at the top dose activity change, positive = activation, usual class: activators | 210,000 tested, 2.8% active; note: % of control where 0% means no effect; nearly all actives have a fitted effect of over 55% in size
#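 HEK293 cells carry an SMN2 […]–luciferase reporter in which exon 7 inclusion puts luciferase in frame. Cells were plated 10-12 h before compound addition, then incubated 30-36 h at 37C. ONE-Glo luminescence was read; sodium butyrate at 4.5 mM final served as control.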
# Numbers without * were called inactive; ? = inconclusive; / = no result given; ! = not active in a repeat; [ ] = dose if it differs, or a comment. Calls come from the whole dose curve; as a rule, active = well fitted curve in the direction sought with a large enough effect; inconclusive = small, poorly fitted or top-dose-only effect, or another doubt; inactive = no such curve, though single readings can be large; an effect the other way counts as inactive or inconclusive. Potency is the fitted concentration of half-maximal effect.
SMILES,Rab9 prom act,ELG1 genotox,NPC1 prom act,FLuc modulator,ELG1 repair inh,SMN2 splice enh
Clc1ccc(OCCCc2nc(-c3ccncc3)no2)c(Cl)c1,-2%,-5%,-1%,-16%,3%,-26%
Cc1cccc(CCNc2nc3ccc(C)cc3n3cnnc23)c1,14%[1.84 µM],?,?,17µM*,?,/
O=[N+]([O-])c1ccc(-c2nc3ccc([N+](=O)[O-])cc3[nH]2)cc1,?,0%,1.6µM*,2.7µM*,?,/
COc1ccc(-n2ncc3c(N4CCC(C)CC4)ncnc32)cc1,0.1µM*,0.26µM*,0.11µM*,0.54µM*,?,/
CCN1CCN(c2cc(C)c3cc(NC(=O)CCC(=O)N4CCN(c5ccccc5)CC4)ccc3n2)CC1,2%,-3%,-5%,?,-19%,/
CSc1ccc(C(=O)/C=C/c2ccc(N)cc2)cc1,3.2µM*,13µM*,?,0.76µM*,?,14µM*
COc1ccc2c(c1)CC(C(=O)N1CCC(C(N)=O)CC1)CO2 (centres undefined),/,/,/,0%,/,/
COC(=O)N1CCC[C@@]2(CCN(C(=O)Nc3ccccc3)C2)C1,/,/,/,/,/,2%
COc1ccccc1N1CCN(CCCNC(=O)c2cnn(-c3cccc(Cl)c3)c2C2CCN(C(=O)OC(C)(C)C)CC2)CC1,/,/,/,-2%,/,/
O=C(c1ccccc1-c1nc(-c2ccc(F)cc2)no1)N1CCCC1,0%,0%,-3%,3%,-24%,-8%
O=[N+]([O-])c1ccc([C@@H](Nc2ccccc2)c2ccc3cccnc3c2O)cc1,/,/,/,/,/,-77%[9.22 µM]
Cc1ccc(N2CS(=O)(=O)/C(=C/N(C)C)C2=O)cc1,1.3µM*,?,2µM*,12µM*,?,13µM*
Cc1ccc2nc(SCc3cccc([N+](=O)[O-])c3)nc(C)c2c1,2%,1%,0%,-16%,9%,-9%
CCCC(=O)OCc1cnc(C)c2oc(=O)c(C(=O)Nc3ccc(F)cc3C)cc12,/,/,/,-1%,/,/
Cc1ccc(CN2CCSc3ccc(C(=O)N4CCN(c5ccc(Cl)cc5)CC4)cc32)cc1,/,/,/,1%,/,-1%
O=C(O)[C@@H]1[C@@H](C(=O)NCc2ccccn2)[C@@H]2C=C[C@@H]1O2,/,/,/,/,/,-7%[9.22 µM]
Cc1ccccc1-c1nc2sc3c(c2c(=O)n1N)CCCC3,23%,2.9µM*,18%,6.7µM*,?,-60%
Cc1cc(NC(=O)CSc2cc(Cl)ccc2Cl)n(-c2ccccc2)n1,9%,-3%,2%,-1%,26µM*,-29%
CC1=Nc2ccc(C)cc2/C1=C/c1c(N)n2c(S(=O)(=O)C(C)C)nsc2nc1=O,3%,-3%,1%,?,4%,20%
Cc1oc2c(c(C)cc3oc(=O)c(CC(=O)NCCc4ccccc4)c(C)c32)c1C,/,/,/,-6%,/,6%
Cc1ccc(-n2c(=O)c3c4c(sc3n(CC(=O)c3ccc(Cl)cc3)c2=O)CCC4)cc1C,/,/,/,-3%,/,-1%
Cc1c(-c2nc(-c3ccccc3F)no2)nnn1-c1cc(F)ccc1F,/,/,/,0.17µM*,/,/
Cc1cccc(NC(=S)N/N=C/c2cccc(O)c2)c1C,-31%,-4%,-26%,?,18µM*,/
NC(=O)c1sc(-c2ccsc2)cc1NS(=O)(=O)c1ccc(C(F)(F)F)cc1,-1%,-7%,0%,-4%,18µM*,/
CCOC(=O)Nc1ccc(C(=O)/C=C/c2ccccc2)cc1,-49%,7%,17%,17µM*,?,/
SMILES,Rab9 prom act,ELG1 genotox,NPC1 prom act,FLuc modulator,ELG1 repair inh,SMN2 splice enh
CCC(=O)N1CC2(CC(c3cccc(NC(=O)COc4ccc(Cl)cc4)c3)=NO2)C[C@@H]1C(N)=O (some centres undefined),-2%,-3%,2%,17µM*,-10%,/
COc1ccccc1C(=O)Oc1ccc(C(C)C)cc1,-1%,?,-3%,9.5µM*,?,-7%
Nc1c(C(=O)c2ccc(Cl)cc2)sc2nsc(SCCN3CCOCC3)c12,-4%,-7%,11%,-10%,0%,/
COc1ccc(OC)c(CNC(=O)c2cc(S(=O)(=O)N3CCC(C)CC3)cn2C)c1,/,/,/,-6%,/,/
Cc1cc(OC(=O)c2cccs2)ccc1C(C)C,-1%,1%,0%,3µM*,5%,3%
COCCCNC(=O)c1ccc2nc(Cc3ccc(OC)cc3)oc2c1,2.2µM*,21µM*,4µM*,17µM*!,?,/
O=C(c1ccc(F)cc1)c1cn(Cc2ccccc2)c2cc3c(cc2c1=O)OCO3,/,/,/,-5%,/,4%
O=C(c1cc2cc(Cl)ccc2o1)N1CCCC1,20%,?,23%,?,?,/
COc1cccc(CNC(=O)CN2C(=O)N(c3cc(C)ccc3C)S(=O)(=O)c3ccccc32)c1OC,/,/,/,5%,/,/
C=CCn1c(-c2ccc(N)cc2)nc2ccccc21,?,18µM*,14%,11µM*,?,?
O=C(Nc1ccc(C(=O)OCc2cc(=O)n3nc(C4CC4)sc3n2)cc1)c1cccc(F)c1,/,/,/,0%,/,/
COc1ccc(C(=O)NCC(=O)OCc2ccc(Br)cc2)cc1,-6%,1%,-1%,-1%,-7%,-20%
N/C(=N\OC(=O)c1ccco1)c1ccc(Cl)cc1,?,7.3µM*,?,24µM*,?,/
Cc1nc2ccccc2c(=O)n1/N=C/c1ccc(O)cc1O,0%,-1%,0%,-10%,-15%,1%
O=C(Nc1nccs1)c1cc2c(s1)CCCCC2,0.79µM*,/,1µM*,0.085µM*,?,-66%
O=c1ccc(-c2ccccc2)nn1Cc1ccc(F)cc1,3%,0%,0%,-17%,2%,/
COc1cccc(N2CCN(C(=O)c3ccc(C)c(NC(=O)c4nsc5ccccc45)c3)CC2)c1,/,/,/,-2%,/,/
COc1ccccc1C(=O)Nc1ccc(S(=O)(=O)N2CCCCC2c2cccnc2)cc1 (centres undefined),-5%,-10%,-10%,-2%,23µM*,/
COc1cccc(CNC(=O)CCCN2C(=O)CSc3c2c(C)nn3-c2ccccc2)c1,/,/,/,-5%,/,/
COc1ccc(C2CC(c3cccs3)=NN2S(C)(=O)=O)cc1 (centres undefined),?,14%,?,?,?,/
CCn1c(NCc2ccccc2Cl)nc2ccccc21,29%,1%,19%,19µM*,?,?
Cc1cc(C)cc(NC(=O)C2CCC(CNS(=O)(=O)c3ccc4c(c3)C(C)(C)C(=O)N4C)CC2)c1 (centres undefined),/,/,/,-19%,/,/
Cc1ccccc1CN(c1ccc(C(=O)N2CCc3ccccc3C2)cc1)S(C)(=O)=O,-2%,-5%,-2%,3%,15µM*,-29%
O=C(Nc1nc2ccc(S(=O)(=O)N3CCCCC3)cc2s1)c1ccncc1,8%,-5%,-1%,?,?,-27%
Nc1nonc1C(=O)N/N=C/c1ccc(-c2ccc(Cl)c(C(=O)O)c2)o1,-3%,-6%,-1%,?,-6%,14%
NCCNC(=S)S,/,/,/,/,/,1%[9.22 µM]

# Source: PubChem BioAssay (National Center for Advancing Translational Sciences (NCATS))
